Measurements from PubChem BioAssay AID2842 (Southern Research Institute, 2010).
Among all 24,000 compounds or so, about 1,200 (5%) were called active. About 2% were inconclusive and are not listed. The rule behind the calls is not given here. Only a sample is shown.

Experiment: Mycobacterium tuberculosis H37Rv growth inhibition, putative kinase inhibitor library, confirmatory dose response (AID 2842);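 note: bacteria incubated one week before Alamar blue readout; 0% = bacteria only wells and 100% = bacteria with high antibiotic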
Details: M. tuberculosis H37Rv growth inhibition; CC50: measured here: Vero cell cytotoxicity; inhibition: active compounds read high

Row | SMILES | inhibition
1 | COc1ccc(N2C(=O)/C(=C3/C(=O)N(C)c4ccccc43)SC2=S)c(OC)c1 | -6.83% (inactive)
2 | NC(=O)N/N=C/c1ccccc1[N+](=O)[O-] | -0.23% (inactive)
3 | Cc1ccc(-n2nnc3c(=O)n(CC(=O)Nc4cccc(F)c4)cnc32)cc1Cl | 5.52% (inactive)
4 | O=c1[nH]c(NCCc2ccccc2)nnc1-c1ccccc1 | -9.26% (inactive)
5 | O=C(O)/C=C/C(=O)NCc1cn(-c2ccccc2)nc1-c1ccc(Cl)cc1 | -11.2% (inactive)
6 | Nc1ncnc2c1c1nc3ccccc3nc1n2CCc1ccccc1 | -4.35% (inactive)
7 | COC(CNc1ncnc2c1cnn2-c1ccc(C)c(Cl)c1)OC | 15.5% (inactive)
8 | CCOc1cccc(/C=N\NC(=O)Cn2cnc3ccccc32)c1O | -6.32% (inactive)
9 | Cc1nnc(SCCn2c(N3CCN(Cc4ccccc4)CC3)nc3c2c(=O)[nH]c(=O)n3C)s1 | 4.11% (inactive)
10 | CC(=O)Nc1ccc(NC(=O)NC2CC(=O)N(c3ccc(C)cc3)C2)cc1 (stereo not given) | -0.32% (inactive)
11 | Cc1ccc(C)c(-c2nnc(NC(=O)/C=C/c3ccccc3)o2)c1 | 75.9% (inactive)
12 | Cc1cccc(-c2nnn3c2nc(NCCc2ccc(S(N)(=O)=O)cc2)c2ccccc23)c1 | -2.93% (inactive)
13 | O=C(NCCO)c1ccc(CSc2nc3ccccc3c(=O)[nH]2)cc1 | -16.4% (inactive)
14 | Cn1c(=O)c2c(SCC(=O)Nc3nc4ccccc4s3)nc(-c3ccc(F)cc3)nc2n(C)c1=O | 14.6% (inactive)
15 | NC(=O)c1nc(-c2cccnc2)nc2c1[nH]c(=O)n2-c1ccc(Cl)c(Cl)c1 | 5.29% (inactive)
16 | CCOC(=O)CNc1ncnc(N)c1[N+](=O)[O-] | 2.73% (inactive)
17 | Fc1ccc2nc(Nc3ccc4c(c3)OCCO4)sc2c1 | 72.2% (inactive)
18 | CC(=O)N1CCc2c(sc(NC(=O)c3ccc4ccccc4c3)c2C#N)C1 | 13.2% (inactive)
19 | CCOC(=O)c1ccc(Nc2nnc3[nH]c(=O)c4c(C)c(C)sc4n23)cc1 | -12.7% (inactive)
20 | COc1cc(OC)cc(C(=O)NCCc2cc3ccc(C)cc3[nH]c2=O)c1 | -10.9% (inactive)
21 | CCOC(=O)N1CCN(C(c2cccnc2)c2c(O)cc(C)n(CCOC)c2=O)CC1 (stereo not given) | 0.85% (inactive)
22 | COc1ccc(Cl)c2sc(N(Cc3cccnc3)C(=O)c3cccc(S(C)(=O)=O)c3)nc12 | -13.3% (inactive)
23 | CC(=O)Nc1ccc(NC(=O)CSc2nnc(CNC(=O)c3ccccc3)o2)cc1 | -8.68% (inactive)
24 | Cn1c(=O)[nH]c(=O)c2c1nc(N1CCC(Cc3ccccc3)CC1)n2CCSc1nc2ccccc2o1 | 19.9% (inactive)
25 | Cc1ccc(CSc2nc3c(c(=O)[nH]c(=O)n3C)n2Cc2ccccc2Cl)cc1 | -2.78% (inactive)
26 | CC1CCCN(S(=O)(=O)c2ccc(C(=O)Nc3nc4ccc5ccccc5c4s3)cc2)C1 (stereo not given) | 14.8% (inactive)
27 | Nn1c(SCC(=O)Nc2ccc(C(F)(F)F)cc2)nncc1=O | -15.7% (inactive)
28 | O=C(Nc1nc(-c2ccc3c(c2)OCCO3)cs1)c1cccc(Cl)c1 | -0.85% (inactive)

Row | SMILES | inhibition
29 | COc1cc2nc(Nc3cccc(Cl)c3)sc2cc1OC | 48.6% (inactive)
30 | COc1ccc2c(c1)c(=O)c(C(=O)c1ccc(Cl)cc1)cn2CC(=O)Nc1ccc2c(c1)OCO2 | -1.76% (inactive)
31 | CC(C)c1ccc(OCC(=O)N/N=C/c2ccco2)cc1 | 6.99% (inactive)
32 | CCOC(=O)c1sc2nc(-c3ccccc3)cc(-c3ccccc3)c2c1N=Cc1cc(I)cc(I)c1O | -1.26% (inactive)
33 | O=c1[nH]c(NCc2ccc3c(c2)OCO3)nnc1Cc1ccc(F)cc1 | -0.653% (inactive)
34 | Nc1nc(SCC(=O)Nc2cccc(F)c2)[nH]c(=O)c1NC(=O)c1ccc(F)cc1 | -6.89% (inactive)
35 | COc1ccc(S(=O)(=O)Nc2cc3c4c(c2)CC(=O)N4CCC3)cc1 | 14.8% (inactive)
36 | Nc1nc(SCc2cccc(Cl)c2)[nH]c(=O)c1NC(=O)c1ccc(C(F)(F)F)cc1 | -5.65% (inactive)
37 | Cc1ccc(Nc2nc(-c3ccc(S(=O)(=O)N4CCC(Cc5ccccc5)CC4)cc3)cs2)cc1 | -2.1% (inactive)
38 | O=C1NC(=O)C(=Cc2nc(-c3ccc(Cl)cc3)n3ccccc23)C(=O)N1 | 15.3% (inactive)
39 | NC(=O)COc1ccc(/C=c2\sc3nc(-c4ccccc4Br)nn3c2=O)cc1 | -6.4% (inactive)
40 | Cc1ccc(NC(=O)c2cnc(SCC(=O)N3CCOCC3)n(C)c2=O)cc1 | 11.1% (inactive)
41 | COc1ccc(Cl)cc1C(=O)Nc1nnc(-c2ccc(Cl)cc2Cl)s1 | 0.42% (inactive)
42 | CC1CCc2c(C(=O)Nc3ccc(OC(F)(F)F)cc3)csc2C1 (stereo not given) | 7.32% (inactive)
43 | CCn1c(SCCc2ccccc2)nc2c1c(=O)[nH]c(=O)n2C | 16.5% (inactive)
44 | O=C(O)c1ccc(Nc2nc(-c3cccnc3)nc3ccccc23)cc1 | 5.44% (inactive)
45 | COc1ccc(OC)c(NC(=O)c2cnc3n(c2=O)CCS3)c1 | 10.9% (inactive)
46 | CCOC(=O)c1nn(-c2ccc(F)cc2)c(=O)c2c(NC(=O)C(CC)c3ccccc3)scc12 (stereo not given) | -11.7% (inactive)
47 | O=C(Nc1nc(-c2nc3ccccc3s2)cs1)c1ccc2ccccc2c1 | 3.09% (inactive)
48 | Cc1csc(NC(=O)CSc2nnc(CNC(=O)c3cccc(C(F)(F)F)c3)o2)n1 | -15.1% (inactive)
49 | COc1cc(C)c(S(=O)(=O)Nc2ccc(-n3c(C)nc4ccccc4c3=O)cc2C)cc1C | -7.48% (inactive)
50 | O=C(NNc1ncnc2c1cnn2-c1cccc(Cl)c1)c1cccc(Cl)c1 | 85% (inactive)
51 | O=C(CSc1nnc2ccc(-c3cccc([N+](=O)[O-])c3)nn12)NCc1ccco1 | 0.47% (inactive)
52 | CS(=O)(=O)c1ccc([N+](=O)[O-])c(NCCCC(=O)O)c1 | -6.3% (inactive)
53 | CCOc1ccccc1NC(=O)CSc1nnc(C)c(=O)n1N | -13.8% (inactive)
54 | O=C(Nc1nnc(-c2cccs2)o1)C(c1ccccc1)c1ccccc1 | 9.32% (inactive)
55 | C#CCn1c(=NC(=O)c2cccc([N+](=O)[O-])c2)sc2cccc(F)c21 | 13.5% (inactive)
